# Laboratory results published in paper PMC4336329 (PLoS ONE, 2015).
# Hit rate of the full screen: of about 310,000 compounds, about 14,000 (4.5%) showed an effect of 50% or more. Effects have a minus sign here. Many of the other results were omitted from the sample, so strong results are more common in it than they were.
# Target: human ether-à-go-go-related gene (hERG) potassium channel (human, UniProt Q12809)
# Assay: primary screen, population patch clamp on CHO cells stably expressing hERG; higher = less effect of the substance
# 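Further: peak tail current of the secondary pulse compared with the same well before compound.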
# Chain of human ether-à-go-go-related gene (hERG) potassium channel (Q12809 whole entry, looked up): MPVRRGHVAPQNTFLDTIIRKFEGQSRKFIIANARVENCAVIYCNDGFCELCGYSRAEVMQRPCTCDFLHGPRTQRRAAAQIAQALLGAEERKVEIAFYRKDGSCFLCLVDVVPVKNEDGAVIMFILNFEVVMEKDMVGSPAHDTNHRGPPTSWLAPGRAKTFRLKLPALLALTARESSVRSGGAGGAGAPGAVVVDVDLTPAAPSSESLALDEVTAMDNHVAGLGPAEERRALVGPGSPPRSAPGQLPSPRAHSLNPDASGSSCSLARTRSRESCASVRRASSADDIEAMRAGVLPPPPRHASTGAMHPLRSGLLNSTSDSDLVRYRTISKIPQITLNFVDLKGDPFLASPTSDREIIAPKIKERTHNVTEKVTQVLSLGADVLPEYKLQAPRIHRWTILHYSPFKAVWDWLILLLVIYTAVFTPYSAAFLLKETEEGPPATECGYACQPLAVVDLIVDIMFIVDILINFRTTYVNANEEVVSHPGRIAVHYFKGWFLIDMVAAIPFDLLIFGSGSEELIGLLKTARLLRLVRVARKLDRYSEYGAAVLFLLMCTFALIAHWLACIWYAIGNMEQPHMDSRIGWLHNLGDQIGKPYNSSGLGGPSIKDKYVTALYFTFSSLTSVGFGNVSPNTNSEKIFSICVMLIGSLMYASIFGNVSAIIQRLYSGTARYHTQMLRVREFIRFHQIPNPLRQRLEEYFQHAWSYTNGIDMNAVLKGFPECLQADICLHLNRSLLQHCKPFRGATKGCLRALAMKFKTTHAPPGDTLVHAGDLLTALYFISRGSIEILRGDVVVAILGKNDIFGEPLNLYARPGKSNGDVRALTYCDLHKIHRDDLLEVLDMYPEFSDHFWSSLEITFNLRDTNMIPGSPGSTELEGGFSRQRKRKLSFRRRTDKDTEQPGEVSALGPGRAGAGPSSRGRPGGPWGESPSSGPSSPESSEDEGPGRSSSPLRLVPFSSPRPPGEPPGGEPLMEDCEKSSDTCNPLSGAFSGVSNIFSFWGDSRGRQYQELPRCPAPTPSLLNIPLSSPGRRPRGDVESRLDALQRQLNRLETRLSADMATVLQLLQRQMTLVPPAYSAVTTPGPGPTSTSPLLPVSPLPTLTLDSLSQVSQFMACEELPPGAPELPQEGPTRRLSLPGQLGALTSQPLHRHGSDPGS
row,SMILES,"hERG current change (%, negative = inhibition) at 10uM [%]"
1,CCCN1Cc2cccc(C(=O)N3CCN(c4cc(Cl)ccc4C)CC3)c2C1=O,-52.5
2,CCOCCCNC(=O)CN1N=C(c2ccc(C)cc2)CCC1=O,-73.9
3,COc1cccc(C2NC(CC(C)C)(C(=O)O)C3C(=O)N(Cc4ccccc4)C(=O)C23)c1O (stereo not drawn),10.2
4,O=C(Nc1cccc2ccccc12)c1cnsn1,5.58
5,COc1ccc(Cl)cc1N/C(N)=N/c1nc(C)cc(=O)[nH]1,20
6,CCC(=O)Nc1cccc(-c2nc3ccc(C)cc3o2)c1,-13.4
7,CCCNC(=O)c1ccc(N2CCC3(CC2)CC(c2ccccc2)=NO3)c([N+](=O)[O-])c1,-53
8,CC(C)(C)c1ccc(-c2cc(C(=O)NNC(=O)Nc3ccccc3)c3ccccc3n2)cc1,13.6
9,O=C(COc1ccc(Cl)cc1)NC1CCSC1=O (stereo not drawn),-16.8
10,CCOc1ccc(OCCCCNCCN)cc1.O=C(O)C(=O)O,5.79
11,CCCn1cc(NC(=O)c2cc(-c3ccccc3)on2)cn1,-21.5
12,CCCCN(CC(O)COc1cccc(C)c1)CC(O)COc1cccc(C)c1 (stereo not drawn),-81.7
13,O=C(CN1CCN(c2ccccc2)CC1)c1c[nH]c2ccccc12,-0.617
14,COc1ccc(N2CCN(CC(=O)N3N=CCC3c3ccccc3)CC2)cc1 (stereo not drawn),-2.49
15,CCn1cc2nc(SCC(=O)Nc3ccccc3F)n(Cc3ccccc3)c(=O)c2n1,-70.6
16,COCCCN(C(=O)c1ccccc1F)c1nc(-c2ccc(OC)cc2)cs1,8.7
17,COc1cccc(C(=O)Nc2cccc(-c3nnc(-c4ccccc4)o3)c2)c1,-4.18
18,Cc1ccccc1CC(=O)NCc1cccnc1,10.8
19,CCN(CC)CCSc1nc2ccccc2c(=S)n1-c1ccccc1.Cl,-51.9
20,O=C(CSc1ccccc1)Nc1cc(S(=O)(=O)N2CCOCC2)ccc1N1CCOCC1,14.5
21,CCOc1ccccc1N(C)S(=O)(=O)c1ccc2c(c1)CC(C)N2C(=O)C1CC1 (stereo not drawn),9.49
22,Cc1ccc(CN2CCC(NC(=O)c3ccccc3)CC2)cc1,-75
23,Cc1cc(C(=O)CSc2nc(N)cc(=O)[nH]2)c(C)n1CCc1ccc(F)cc1,1.93

row,SMILES,"hERG current change (%, negative = inhibition) at 10uM [%]"
1,CCOC(=O)C1CCCN(Cc2ccc(-c3ccccc3)cc2)C1 (stereo not drawn),-10.5
2,CC(C)(C)OC(=O)CNC(=O)c1[nH]cnc1C(=O)NC1CCN(C(=O)OC(C)(C)C)CC1,-2.67
3,c1ccc(C(c2nnnn2Cc2cccs2)N2CCN(C3CCCC3)CC2)cc1 (stereo not drawn),-46.3
4,COc1ccccc1C(=O)CSc1nccn1C,-11.1
5,COc1ccccc1-c1coc2c(CN3CCN(CCO)CC3)c(O)ccc2c1=O,17.7
6,CCN1C(C(=O)Nc2cc(C)on2)=C(O)c2ccccc2S1(=O)=O,24.7
7,Cc1ccc2nc(N3CCN(C(=O)c4ccco4)CC3)sc2c1,-32
8,O=C(Cn1nnc(-c2ccccc2)n1)Nc1cccc(S(=O)(=O)N2CCOCC2)c1,-56.2
9,CC(C)CNC(=O)[C@H](Cc1ccccc1)NC(=O)c1ccco1,-6.82
10,Cc1ccc(C)n1-c1ccc(C(=O)NC2CCN(Cc3ccccc3)CC2)cc1,-65.5
11,Cl.c1ccc2c(c1)oc1c(NCCCn3ccnc3)ncnc12,-58.7
12,Cn1c(SCc2ccc(Br)cc2)nnc1-c1ccccn1,-19.4
13,Nc1ccc2c(c1)C(=O)Cc1ccccc1S2,9.05
14,CC(C)(C)C(=O)Nc1ccc(N=Nc2ccccc2)cc1,-0.305
15,COc1ccc(-c2nc3ccccc3n2Cc2ccc(C)cc2)cc1,-6.29
16,CCCCNC(=O)c1ccc2c(c1)N(CC)C(=O)CS2,-2.74
17,O=C(C1CCCC1)N1CCN=C1SCc1cccc([N+](=O)[O-])c1,-19.3
18,Cc1ccc(C(=O)NCC(=O)OCc2nnc(-c3ccccc3)o2)cc1,-31.6
19,CC(C)Cc1nc2oc3c(NCC4CCCO4)ncnc3c2c2c1CCC2 (stereo not drawn),-35.8
20,CC1(C)Cc2nc3sc(C(=O)O)c(N)c3cc2CS1,29.4
21,Cc1ccc(S(=O)(=O)/N=C(/c2ccccc2)N(C)C)c(C)c1,12.7
22,Cn1c(=O)c2c(ncn2CC(=O)Nc2ccccc2)n(C)c1=O,13.9
23,CCOC(=O)c1ccc2nc(C)cc(Nc3cccc(C(=O)O)c3)c2c1,5.41

row,SMILES,"hERG current change (%, negative = inhibition) at 10uM [%]"
1,O=C1N(Cc2cccnc2)C[C@@H]2C[C@@H](c3cccc(OC4CCCC4)c3)N3CCC[C@@]123,-69.5
2,COCCN(Cc1cc2cc3c(cc2nc1Cl)OCO3)C(=O)Nc1ccc(OC)cc1,14.7
3,O=C(Nc1ccccc1)N(CCCN1CCOCC1)Cc1ccccc1F,-20.6
4,CCN(c1ccccc1)S(=O)(=O)c1cccc(C(=O)NCC(c2cccs2)N(C)C)c1 (stereo not drawn),-48.6
5,CCOc1ccc(NS(=O)(=O)c2ccc(C(=O)N3CCN(C(C)=O)CC3)cc2)cc1,26.6
6,CCOC(=O)C1=C(C)NC(=S)NC1c1ccc(OCC(=O)N2CCCCCC2)c(OC)c1 (stereo not drawn),14.2
7,COc1cc2c(cc1OC)CN(Cc1cc(=O)oc3cc(C)c(Cl)cc13)CC2,-14.3
8,O=C(NCC(c1cccs1)N1CCOCC1)c1cn(-c2ccccc2)nc1-c1ccc(F)cc1 (stereo not drawn),-1.67
9,Nc1nnnn1CC(=O)N/N=C/C=C/c1ccccc1,16.1
10,COc1ccc(N2CC(C(=O)N3CCOCC3)CC2=O)cc1 (stereo not drawn),18.3
11,CCc1cc(=O)oc2c(CNCc3ccc(OC)cc3OC)c(O)c(Cl)cc12.Cl,13.3
12,COc1ccc(Nc2nc(NCCO)nc(N3CCCC3)n2)cc1,-38.3
13,COc1ccc(-c2cc(=O)oc3c(C)c(OC(C)C(=O)NCc4ccccn4)ccc23)cc1 (stereo not drawn),-9.16
14,CC1(C)CC(=O)C2=C(C1)N(c1ccccc1C#N)C(N)=C(C#N)C2c1cccs1 (stereo not drawn),-13
15,COC(=O)C1C(=O)NC(SC)=C(C#N)C1c1ccccc1 (stereo not drawn),8.09
16,Clc1ccc(SCCCN2CCCCC2)cc1.O=C(O)C(=O)O,-76
17,COCCN1C(=O)c2cc(C(=O)Nc3cccc(F)c3)ccc2C1Nc1cccc(F)c1 (stereo not drawn),7.71
18,Cc1cc(C)c(NC2=NS(=O)(=O)c3ccccc32)c(C)c1,-10.9
19,CCN(CC)CCNC(=S)Nc1ccc(Cl)cc1,-21.7
20,O=C(CCCCl)Nc1nc(-c2ccc3c(c2)OCCO3)cs1,9.6
21,COc1ccccc1N1CCN(C(=O)c2cc3c(=O)n4ccccc4nc3s2)CC1.Cl,-53.2
22,COc1cccc(Cn2c(=O)c3[nH]cnc3n(-c3ccccc3C)c2=O)c1,-1.8
23,CCOC(=O)C1=C(CN2CCN(C(=O)c3ccco3)CC2)NC(=O)NC1c1ccc(OC(C)C)cc1 (stereo not drawn),-69.3

row,SMILES,"hERG current change (%, negative = inhibition) at 10uM [%]"
1,OC(CN1CCN(c2ccc(F)cc2)CC1)c1ccc(Cl)cc1 (stereo not drawn),-37.9
2,Cc1ccc(-n2c(SCC(N)=O)nnc2-c2ccc(S(=O)(=O)N3CCCCC3)cc2)c(C)c1,-52.7
3,O=[N+]([O-])c1ccc(CN2CCN(Cc3c[nH]c4ccccc34)CC2)cc1,-77.8
4,Cc1nnc2sc(-c3ccc(-c4ccc(Cl)c(C(F)(F)F)c4)o3)nn12,3.66
5,Nc1ccccc1C(=O)NCCCN1CCN(c2cccc(Cl)c2)CC1,-71.4
6,CN(C)Cc1nc2ccccc2c(=O)n1Cc1nc(-c2cccc([N+](=O)[O-])c2)cs1,-36.9
7,Cc1cc(=O)oc2cc(OC(C)C(=O)NCc3ccccn3)ccc12 (stereo not drawn),9.03
8,COc1ccc(C2CC(c3cccs3)=NN2C(=O)CSc2nncn2C)cc1OC (stereo not drawn),4.67
9,O=C(NCCCN1CCCC1)c1ccc(CS(=O)(=O)c2c(Cl)cccc2Cl)o1,-10.5
10,CCCCC(=O)NC(=S)Nc1c(C)cc(Br)cc1C,2.71
11,CNC(=S)N/N=C/c1ccccc1OCC(=O)O,18.4
12,CCC(CC)c1nnc(NC(=O)c2cccnc2SC)s1,15.4
13,CC(C)CCN1CCN(C/C=C/c2ccco2)CC1CCO (stereo not drawn),-57.1
14,O=C(Nc1cccc(F)c1)C1CCN(C(=O)c2ccc(Cl)cc2)CC1,-49.4
15,COc1ccc(-c2n[nH]c(=S)n2-c2ccc(C)cc2)cc1,8.3
16,O=C(N/N=C/c1ccncc1)c1ccc(OCc2ccccc2)cc1,-0.12
17,Cc1ccc(S(=O)(=O)N2CCC(=O)N(CCOCc3ccc(Cl)cc3)CC2)cc1,-60.1
18,Cc1cc(C(F)(F)F)nc(CCNCc2c(C(=O)N3CCCC3)nc3ccccn23)n1,-14.4
19,O=C(NCc1ccc(Cl)cc1)C1CCN(S(=O)(=O)c2cccs2)CC1,-3.7
20,COc1ccc(CNC(=O)C2(CC3CC(c4ccccc4)=NO3)CCN(C(=O)Cc3ccc(F)cc3)CC2)cc1 (stereo not drawn),18.1
21,O=C(NCc1ccco1)c1cccc(F)c1,6.59
